A short description of this test: NCI Yeast Anticancer Drug Screen. Data for the rad50EPP+ strain (AID 151).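 Also: 0% = growth of vehicle-treated control cultures.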 The note with it: S. cerevisiae rad50 mutant strain, active compounds read high. The procedure:
Growth inhibition of yeast strains with defined genetic alterations is measured as a screen for potential anti-cancer activity. Selected strains with alterations in DNA damage repair or cell cycle control were exposed to compounds and growth inhibition was measured relative to vehicle treated controls. The strain used in this assay is rad50EPP+

This is part of a sample that, as a whole, favours compounds with a hit. Of some 79,000 tested, about 15% had one in any assay. Unmarked numbers belong to inactive results. The source made the active and inactive calls. Rule as the data show it: active = growth inhibition above about 70%; inactive = the rest.

As to `Cc1ccc(CC2(OCCN(C)C)CCC(C(C)(C)C)CC2)cc1` (stereo not given), the growth inhibition runs as follows: (at 1.2 µM) -4%; (at 3.7 µM) -9%; (at 11.0 µM) -3%; (at 33.0 µM) -2%; (at 100.0 µM) 97% (active).

Regarding `O=[N+]([O-])c1cccc2nc3ccccc3c(NCCC[N+]3([O-])CCCCC3)c12`, the growth inhibition (at 1.2 µM) was 10%; the growth inhibition (at 3.7 µM) was 36%; the growth inhibition (at 11.0 µM) is 77% (active); the growth inhibition (at 33.0 µM) is 93% (active); the growth inhibition (at 100.0 µM) is 96% (active).

For `CC(C)(CCCCC(C)(C)[N+](C)(C)C)[N+](C)(C)C`, the growth inhibition by setting is: (at 1.2 µM) -3%; (at 3.7 µM) -4%; (at 11.0 µM) 0%; (at 33.0 µM) -1%; (at 100.0 µM) -2%.

As to `O=c1ccc2ccccc2c2ccccc12`, the growth inhibition is, setting by setting: (at 1.2 µM) -4%; (at 3.7 µM) 13%; (at 11.0 µM) 46%; (at 33.0 µM) 95% (active); (at 100.0 µM) 99% (active).

Take `CC1CC[C@]2(C(=O)O)CCC3(C)C(=CC(=O)C4[C@@]5(C)CCC(=O)C(C)(C)C5CC[C@]43C)[C@@H]2[C@H]1C` (stereo not given in full): the growth inhibition is 9% (at 1.2 µM); 21% (at 3.7 µM); 28% (at 11.0 µM); 18% (at 33.0 µM); 30% (at 100.0 µM).

As to `C/C=C/SC(=Nc1ccccc1)Nc1ccccc1`, the growth inhibition is, setting by setting: (at 1.2 µM) 3%; (at 3.7 µM) 3%; (at 11.0 µM) 11%; (at 33.0 µM) 23%; (at 100.0 µM) 39%.

For `O=C1C(Br)=C(c2ccccc2)O/C1=C/C(=O)c1ccc(Br)cc1`, the growth inhibition reads like this: (at 1.2 µM) 9%; (at 3.7 µM) 22%; (at 11.0 µM) 59%; (at 33.0 µM) 84% (active); (at 100.0 µM) 86% (active).

In the case of `O=Cc1ccc2c(c1)C(=O)c1ccccc1C2=O`, the growth inhibition by setting is: (at 1.2 µM) 0%; (at 3.7 µM) 5%; (at 11.0 µM) 33%; (at 33.0 µM) 73% (active); (at 100.0 µM) 83% (active).

Source of the values: PubChem BioAssay (NCI).
